AHR activator: activates the human aryl hydrocarbon receptor. P35869. AHR-responsive luciferase reporter cells, luminescence. activation, % at 5 µM. 320,000 tested, 2.5% active. AID 2796; in the data active means activation above about 47%;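 further: 0% = vehicle wells and 100% = reference agonist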
NR0B1 inh: inhibits human nuclear receptor DAX1; 340,000 tested, 0.99% active; P51843; inhibition, % at 6.75 µM; AID 504766; HEK293 Gal4-DAX1 luciferase reporter, luminescence;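 active means inhibition above the mean over all tested compounds plus 3 SD, cut at about 4.2% in these data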;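 further: 0% = DAX1-transfected cells with DMSO and 100% = empty-vector control cells with DMSO; inhibition shows as a rise in luminescence from relieved DAX1 repression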
HSF1 inhib: HSF1 inhibition | NIH3T3-HGL HSE-luciferase, MG132-induced, luminescence 8 h; hits give low values | activity change, negative = inhibition, % at 7.5 µM (by protocol) | 300,000 tested, 0.77% active | AID 2098;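 active means more than half of replicate wells show activity change below -50%, luminescence cut by over half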;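 further: luciferase reports HSF-1 transcriptional activity via heat shock element; 0% = median of DMSO wells and -100% = zero luminescence signal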
HSF1 activator: increases HSF-1 driven luciferase reporter signal | NIH3T3-HGL HSF-1 luciferase reporter, MG132, 8 h; 100% = twice DMSO control signal | activation, % at 9 µM | 300,000 tested, 1.7% active | AID 504408;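 active means mean replicate activation of at least 50% with a set share of replicates each reaching 50%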;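 further: 0% = median of the neutral control wells and 100% = twice that signal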
FXN GAA850 act: activators of GAA850 frataxin (FXN) promoter. HEK293 lucGAA850 FXN promoter luciferase reporter, 24 h; percent of 10 µM SAHA response. activation, % at 6 µM. 360,000 tested, 0.56% active. AID 540364;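 active means activation above the average of all compounds screened plus 3 SD, cutoff fixed separately per campaign, cut at about 7.5% in these data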;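 further: 0% = DMSO wells and 100% = 10 µM SAHA wells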
* marks the source's active call; other numbers are inactive results; ? = inconclusive; nt = no result shown. Shown are actives, neighbours in structure and some others; about 5.4% of the full set was active somewhere.

SMILES	AHR activator	NR0B1 inh	HSF1 inhib	HSF1 activator	FXN GAA850 act
Cc1nnc(SCC(=O)N2CCN(C(=O)c3ccco3)CC2)n1C	2	4.7*	nt	nt	-1
O=C(Nc1nc2ccccc2[nH]1)C1CCC1	14	2	9	5	5
O=C(O)c1ccc(Oc2ccc([N+](=O)[O-])cc2)c([N+](=O)[O-])c1	nt	0	nt	nt	-3
COc1ccc(-c2csc(NC(=O)Cc3ccccc3F)n2)c(OC)c1	-6	-1	19	30	1
Cc1cc(N2CCC(C)CC2)n2ncc(-c3ccccc3)c2n1	14	2	-79*	-81	-6
O=c1[nH]c(Cc2ccccc2Cl)nc2ccccc12	3	0	4	0	0
CCOC(=O)c1c(-c2cccs2)csc1NC(=O)CC(C)C	17	1	-2	-10	-1
COc1cc(C2NC(=O)NC(C)=C2C(C)=O)ccc1O (centres undefined)	0	0	0	-2	2
COc1ccccc1/C=C/C(=O)OCC(=O)N1c2ccccc2CC1C (centres undefined)	3	1	nt	nt	1
COc1cccc(/C=N/Nc2nc(Nc3ccc([N+](=O)[O-])cc3)nc(N3CCCC3)n2)c1O	47*	nt	-20	-20	-3
CCOCCCNC(=O)c1cn(C)c2ccc(S(=O)(=O)N3CCCC3)cc2c1=O	1	-1	-2	-9	-2
Cc1cc(NC2CCCC2)n2nc(C)c(-c3ccccc3)c2n1	8	0	9	52*	5
CCOC(=O)C1=C(C)NC(=O)NC1c1ccc(N2CCC(c3ccccc3)=N2)cc1 (centres undefined)	57*	0	27	67*	-4
COc1ccc(N=c2oc3ccc(OC)cc3cc2-c2nc3ccccc3[nH]2)cc1	24	2	31	58*	0
COc1ccc(C(=O)Nc2ccc3[nH]ncc3c2)cc1OC	48*	0	-3	-1	5
Oc1ccc(Nc2nc(-c3ccccc3)nc3ccccc23)cc1	3	-2	5	11	1
Nc1nc(SCC(=O)Nc2ccc(OCc3ccccc3)cc2)n[nH]1	2	5.2*	-1	3	2
Cc1ccc(C(=O)Cn2nnc(-c3ccccc3-n3cnnn3)n2)cc1	-1	-2	53	73*	-3
Cc1cc(N/C=C/C(=O)c2ccc(Br)cc2)no1	-4	0	32	55*	3
Cc1ccc(-c2cc(C(F)F)n3ncc(C(=O)N4CCCCC4c4cccnc4)c3n2)cc1 (centres undefined)	4	4.5*	0	-2	-1
CCN(CC)c1ccc(/C=N/NC(=O)c2ccc(Br)o2)cc1	88*	2	18	19	1
CC(=O)c1csc(Nc2ccccc2Cl)n1	1	8.7*	3	17	2
O=C(c1ccc(NS(=O)(=O)c2cccc3cccnc23)cc1)N1CCCCC1	1	0	-9	-19	0
CCOc1ccc(C(C(=O)NCCC(C)C)N(CCO)C(=O)c2snc(C(N)=O)c2N)cc1 (centres undefined)	-1	3	-3	6	0
Cc1ccc2nc(-c3sc4nc(C)cc(C)c4c3N)[nH]c2c1	-10	0	-61*	-66	4
SMILES	AHR activator	NR0B1 inh	HSF1 inhib	HSF1 activator	FXN GAA850 act
Cc1ccccc1NC(=O)C(=Cc1ccc(C(=O)O)cc1)C(=O)Nc1ccccc1C	nt	-3	85	146*	-8
c1csc(-c2cn3ccc4ccccc4c3n2)c1	57*	2	26	?	5
CC(=O)c1cc(C#N)c(NCc2ccccc2)nc1C	-1	1	2	26	3
COc1nnc(-c2ccc(N3CCCCC3)c(NC(C)=O)c2)c2ccccc12	78*	0	0	24	2
c1ccc(-c2noc(COc3ccc4c(c3)OCO4)n2)cc1	9	4	46	55*	4
C/C(=N\NC(=O)CNC(=O)C1COc2ccccc2O1)c1ccco1 (centres undefined)	2	-1	-14	-1	-2
CC1CCCN(C(=O)c2cc3ccccc3cc2O)C1 (centres undefined)	14	-1	5	-5	2
N#CC1(Nc2ccc3ccccc3c2)CCCC1	nt	3	nt	nt	4
Cc1cc2c(ncn2C)c(NS(=O)(=O)c2cc(Cl)ccc2Cl)c1C	8	0	76	140*	0
O=C1CC(c2ccco2)CC(O)=C1C=Nc1ccc(Br)cc1 (centres undefined)	5	-1	44	42	1
O=C(NCCc1ccccc1)c1ccccc1F	-7	0	18	32	4
